In all, about 69,000 compounds went through this assay and about 8,600 (12%) showed an effect of 50% or more. What follows is part of a selection rich in strong results, with near analogues and random picks from the rest.
Test system: Plasmodium berghei
Assay: Screen against P. berghei liver stage (PbLuc), transformed with Luciferase, at 10uM
Format: functional, HepG2
Conditions: tested at 10 uM

Structure (SMILES)	INHIBITION [%]
Cc1cnn(CC2CCCCN2C(=O)c2ccc3[nH]cnc3c2)c1 (stereo not drawn)	5.7
CCCn1nccc1NC(=O)CN1CCc2cnc(C(C)C)nc2C1	55
Cc1cc(NCc2noc(C(C)C)n2)nc(-c2ccccc2)n1	14.4
CN(C1CCCC1)C(C)(C)C(=O)NCCNC(N)=O	32.2
Cc1ccc(CN2CCC3(CC2)CCN(C(=O)c2cccnc2)C3)o1	34
c1cncc(CN2Cc3nccn3CC(Cn3cncn3)C2)c1 (stereo not drawn)	5.41
CN(Cc1cccnc1)C(=O)NC1CCN(Cc2ccccn2)CC1	16.8
c1ccc(O[C@H]2CC[C@H]3[C@H]2OCCN3Cc2nccs2)nc1	6.8
COc1ccc(S(=O)(=O)NC(=O)COC2CCCCC2)cc1	14.1
O=C(c1cnc(Nc2ccccc2)nc1)N1CCS(=O)(=O)CC1	27.4
Cc1n[nH]c(SCC(=O)NC(c2ccccn2)C(C)C)n1 (stereo not drawn)	58.7
O=C(O)c1nc(SCc2ccccc2)ncc1Br	32.4
CC(C)CN1CCC(NC(=O)c2ccc(Cl)cc2Cl)CC1	90.2
c1ccc2oc(C3CCN(Cc4ncon4)CC3)nc2c1	15.2
CN(C)C(=O)c1c[nH]nc1-c1ccc(CNC(=O)c2cnccn2)cc1	0.5
CN1C(=N)NC(=O)/C1=C\c1ccc(-c2ccc(F)cc2)o1	19.3
CC(C)(O)CN1CC(C)(C)CN(C(=O)CCc2ccccc2)CC1=O	44.9
CC(=O)N1CCN(C(=O)CCn2c(C)nc3ccccc3c2=O)CC1	8.665
OC(CN1CCOCC1)c1ccc(Br)cc1 (stereo not drawn)	1.56
Fc1cnc(N2CCC3(COCc4cnc(NCC5CC5)nc43)C2)nc1 (stereo not drawn)	-53.2
O=C(c1ccc(Cl)cc1F)N1CCC(Cn2cc(CO)nn2)CC1	6.67
COc1cccc(SCC(=O)N2CCC(N3CCCC3=O)CC2)c1	43.9
COCCCNCc1cc(O)c2cc(C)cc(C)c2n1	51.2
Cc1nc(C(=O)N2CCN(S(C)(=O)=O)CC2)c(-c2cccc(F)c2)s1	17.7
CC(O)C(=O)N1CCC(c2[nH]ncc2-c2ccccc2)CC1 (stereo not drawn)	1.66

Structure (SMILES)	INHIBITION [%]
CC(C)Cc1nc(OCC(N)=O)c(C#N)c2c1CCCC2	51
CCc1nc(CN(C)C2CCN(CC(=O)N(C)C)C2)no1 (stereo not drawn)	24
Cc1noc(CNC2CCCN(Cc3noc(C4CC4)n3)C2)n1 (stereo not drawn)	-52.5
O=C(NCC1CC1)[C@@H]1CCO[C@@H]2CCN(CCc3ccccc3)C[C@H]21	47.1
Cc1ccc(NC(=O)Nc2cnc(N3CCN(C)CC3)nc2)cc1	37.4
O=C(c1ccc(-n2ccnc2)cc1)N1CCCC(n2ccnc2)C1 (stereo not drawn)	2.3
Cc1cnn(C2CCCN(C(=O)c3ccc(N4CCCC4)nn3)C2)c1 (stereo not drawn)	25.1
Cc1ccc(OCc2nc(CNCC3CN(C)CCO3)cs2)cc1 (stereo not drawn)	-45.6
CCC(CO)N(Cc1ccsc1)CC1CC1 (stereo not drawn)	50.7
Cc1ccc2nc(C)c(C)c(C(=O)N3CCC4(CCO4)CC3)c2c1	33.3
Cc1ccc(Sc2ccc(CN3CCC4(CCCNC4=O)C3)o2)cc1 (stereo not drawn)	90.8
Cc1cccc(OCCNC(=O)CN2CCCC2Cn2cncn2)c1 (stereo not drawn)	12.7
O=C(c1ccc2c(c1)[nH]c(=O)n2C1CCCC1)N1CC(O)C1	44.3
COc1cc(CNc2nncs2)cc(OC)c1OC	80.8
COCC(=O)N1CC[C@@H]2O[C@@H](COCc3csc(C)n3)CC[C@@H]21	27.3
O=C(CSc1ccccn1)NCc1ccc2c(c1)CCC(=O)N2	35
COCC1CN(C(=O)c2cccn2C)Cc2c1cnn2CC1CC1 (stereo not drawn)	31.7
CN1CCN(C[C@H]2OC[C@@H]3CCN(C(=O)c4cnccn4)C[C@@H]32)CC1	31.4
O=C(c1ccc(-n2cccn2)c(F)c1)N1CCCN2CCCC2C1 (stereo not drawn)	49.1
CC(C)c1nsc(N2CCOCC2)n1	7.3
CCSc1ncc(-c2cc(C3CC3)nc(N)c2C#N)cn1	52.8
Cc1noc(C)c1CN(C)C(=O)Cn1c(=O)n(C)c2ccccc21	26.8
Cc1ccccc1-n1nccc1NC(=O)CCOC(C)C	43.8
CN(C)CC1CN(Cc2nc(-c3ccccn3)no2)CCO1 (stereo not drawn)	-11.4
CCOc1ccc(-c2nc(CN(C)Cc3c(C)noc3C)cs2)cc1	88.5

Structure (SMILES)	INHIBITION [%]
CCC(=O)N1CCC(NC(=O)c2cccc(-n3ccnc3)c2)C1 (stereo not drawn)	2.43
CC1c2ncc(COc3cccnc3)n2CCN1C(=O)C1=CCCC1 (stereo not drawn)	-7.11
O=C(Cc1ccccc1)NCc1ncc(-c2ccccc2C(=O)O)cn1	1.65
COc1cc(CN2CCC3(CC2)[C@H](O)C[C@@H]3OCCO)ccc1F	51.1
COc1ccccc1C(C)(C)NC(=O)c1cc(NC(C)=O)ccc1F	-52.3
CS(=O)(=O)CCOc1nc(-c2ccccc2Cl)no1	-3.94
Clc1cnccc1NCc1cccc(COC2CCOCC2)c1	79.7
c1ccc(CCCN2CCCN(c3ncnc4[nH]ccc34)CC2)cc1	52.7
CNC(=O)CN(C(=O)c1cc(C(C)C)no1)c1cccc(F)c1	-10.5
CCC(C)Sc1nncn1-c1ccc(OC)nc1 (stereo not drawn)	-30.5
Cn1ncc2c(NCCCOc3cccnc3)nc(C3CCCC3)nc21	44.8
Cc1cc(N2CCCC(O)(CN(C)C(=O)CCN)C2)c2cnccc2n1 (stereo not drawn)	-6.88
CCn1ncc(Nc2[nH]cnc3nncc2-3)c1C	31.2
Cc1cc(C)nc(C2CCN(C(=O)CO)CC2)n1	26.65
Cc1nc(-c2ccc(S(=O)(=O)N3CCSC3)cc2)co1	39.6
CC(NC(=O)c1cccs1)C(=O)NS(=O)(=O)c1ccc(C#N)cc1 (stereo not drawn)	42.1
CS(=O)(=O)CCC(=O)NC1(c2cccc(C(F)(F)F)c2)CCC1	65.6
CC(C)c1cc(NC(=O)CNC2CCc3nc(C(C)C)nn3C2)on1 (stereo not drawn)	35.7
CCN(CCSc1ccccc1)C(=O)c1cn(C2CCC(N)CC2)nn1 (stereo not drawn)	-56.6
O=c1cc2c(nn1CN1CCOCC1)CCC2	-1.58
O=C(CSc1ccc(F)cc1F)NS(=O)(=O)c1ccc2c(c1)OCCO2	-16.45
COc1ncnc2c1CCN(C(=O)Cc1cccc(F)c1)CC2	52.6
CCNc1ncc(C(=O)N(C)CCc2nc3cc(Cl)ccc3[nH]2)cn1	41.5

— ChEMBL document CHEMBL4513216, “Probing the Open Global Health Chemical Diversity Library for Multistage-Active Starting Points for Next-Generation Antimalarials” (ACS Infect Dis, 2020)
